Consider 31 targets from the supplement of paper PMC12819154, “High-throughput peptide-centric local stability assay extends protein–ligand identification to membrane proteins, tissues and bacteria” (Nature Structural & Molecular Biology, 2025).

Chain of UniProt Q9DCZ4 (Q9DCZ4 whole entry): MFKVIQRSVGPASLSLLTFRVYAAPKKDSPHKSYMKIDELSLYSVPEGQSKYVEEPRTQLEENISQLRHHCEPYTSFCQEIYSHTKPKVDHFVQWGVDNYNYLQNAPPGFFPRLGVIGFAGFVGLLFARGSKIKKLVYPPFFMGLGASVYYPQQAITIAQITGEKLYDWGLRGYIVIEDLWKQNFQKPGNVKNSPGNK
Chain of UniProt Q9D826 (Q9D826 whole entry): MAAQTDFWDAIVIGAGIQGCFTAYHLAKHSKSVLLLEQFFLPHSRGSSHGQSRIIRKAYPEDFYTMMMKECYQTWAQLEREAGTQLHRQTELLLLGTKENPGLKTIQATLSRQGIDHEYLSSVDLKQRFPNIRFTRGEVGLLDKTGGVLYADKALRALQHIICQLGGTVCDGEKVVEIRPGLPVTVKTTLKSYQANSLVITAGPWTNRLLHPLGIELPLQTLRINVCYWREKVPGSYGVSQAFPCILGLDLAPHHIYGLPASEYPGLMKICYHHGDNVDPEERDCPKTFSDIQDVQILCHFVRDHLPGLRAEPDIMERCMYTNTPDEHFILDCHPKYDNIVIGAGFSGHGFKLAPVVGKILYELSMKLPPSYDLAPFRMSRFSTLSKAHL
Chain of UniProt Q99JP0 (Q99JP0 whole entry): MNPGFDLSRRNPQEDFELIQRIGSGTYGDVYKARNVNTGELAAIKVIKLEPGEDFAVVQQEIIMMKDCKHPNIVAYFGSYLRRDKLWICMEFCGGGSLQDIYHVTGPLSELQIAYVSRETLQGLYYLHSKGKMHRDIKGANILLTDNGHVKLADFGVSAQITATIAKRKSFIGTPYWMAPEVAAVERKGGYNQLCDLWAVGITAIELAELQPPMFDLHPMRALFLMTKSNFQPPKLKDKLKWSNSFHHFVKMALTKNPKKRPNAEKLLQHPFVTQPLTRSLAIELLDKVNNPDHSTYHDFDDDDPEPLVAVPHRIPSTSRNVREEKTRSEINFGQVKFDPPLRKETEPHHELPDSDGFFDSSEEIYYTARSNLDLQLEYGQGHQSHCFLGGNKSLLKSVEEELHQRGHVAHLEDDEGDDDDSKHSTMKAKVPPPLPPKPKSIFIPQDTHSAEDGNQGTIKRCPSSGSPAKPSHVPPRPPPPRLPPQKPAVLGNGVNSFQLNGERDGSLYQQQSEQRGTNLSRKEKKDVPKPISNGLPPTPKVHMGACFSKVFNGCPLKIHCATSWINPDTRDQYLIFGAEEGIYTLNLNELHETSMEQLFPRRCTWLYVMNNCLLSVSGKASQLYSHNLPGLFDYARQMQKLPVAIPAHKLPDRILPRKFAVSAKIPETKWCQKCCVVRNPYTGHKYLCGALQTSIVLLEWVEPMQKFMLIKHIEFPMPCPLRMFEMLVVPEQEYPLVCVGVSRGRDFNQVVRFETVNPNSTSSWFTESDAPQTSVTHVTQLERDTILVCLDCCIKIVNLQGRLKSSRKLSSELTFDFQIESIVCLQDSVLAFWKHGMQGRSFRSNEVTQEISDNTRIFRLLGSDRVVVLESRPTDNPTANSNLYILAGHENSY
Chain of UniProt Q9DC61 (Q9DC61 whole entry): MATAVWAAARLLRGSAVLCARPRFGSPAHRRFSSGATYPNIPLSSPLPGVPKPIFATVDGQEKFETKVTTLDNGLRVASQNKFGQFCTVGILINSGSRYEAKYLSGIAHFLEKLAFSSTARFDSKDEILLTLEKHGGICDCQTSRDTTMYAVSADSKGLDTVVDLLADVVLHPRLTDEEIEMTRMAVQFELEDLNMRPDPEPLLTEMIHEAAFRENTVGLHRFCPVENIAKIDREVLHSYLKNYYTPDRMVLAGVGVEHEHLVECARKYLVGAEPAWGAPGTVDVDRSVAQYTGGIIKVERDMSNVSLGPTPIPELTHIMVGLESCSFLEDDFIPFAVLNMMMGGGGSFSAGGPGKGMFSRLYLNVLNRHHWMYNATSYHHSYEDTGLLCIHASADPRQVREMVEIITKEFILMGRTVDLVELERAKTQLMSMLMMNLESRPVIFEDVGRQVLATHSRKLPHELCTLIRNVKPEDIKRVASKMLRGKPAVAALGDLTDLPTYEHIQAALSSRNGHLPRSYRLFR
Chain of UniProt P18654 (P18654 whole entry): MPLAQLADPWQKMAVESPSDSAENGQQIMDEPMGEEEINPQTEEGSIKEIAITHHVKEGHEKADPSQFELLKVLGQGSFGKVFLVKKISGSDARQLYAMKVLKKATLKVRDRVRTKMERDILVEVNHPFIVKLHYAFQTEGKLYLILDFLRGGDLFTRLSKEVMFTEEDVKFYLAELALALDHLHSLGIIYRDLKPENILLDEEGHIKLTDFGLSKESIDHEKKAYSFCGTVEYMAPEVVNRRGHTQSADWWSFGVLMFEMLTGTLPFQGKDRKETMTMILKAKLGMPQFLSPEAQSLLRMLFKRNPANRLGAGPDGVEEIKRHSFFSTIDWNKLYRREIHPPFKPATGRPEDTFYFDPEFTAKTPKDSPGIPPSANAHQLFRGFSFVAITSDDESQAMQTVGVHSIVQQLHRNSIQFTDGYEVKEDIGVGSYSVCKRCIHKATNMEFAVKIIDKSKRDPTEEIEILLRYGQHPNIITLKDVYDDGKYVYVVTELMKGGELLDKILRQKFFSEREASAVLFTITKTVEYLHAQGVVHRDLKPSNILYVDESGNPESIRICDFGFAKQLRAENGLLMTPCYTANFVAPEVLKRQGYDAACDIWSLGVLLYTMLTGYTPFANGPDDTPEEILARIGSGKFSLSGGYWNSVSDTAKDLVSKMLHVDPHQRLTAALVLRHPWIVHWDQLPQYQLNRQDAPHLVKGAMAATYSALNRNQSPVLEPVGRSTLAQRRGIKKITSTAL
Chain of UniProt Q8VCR2 (Q8VCR2 whole entry): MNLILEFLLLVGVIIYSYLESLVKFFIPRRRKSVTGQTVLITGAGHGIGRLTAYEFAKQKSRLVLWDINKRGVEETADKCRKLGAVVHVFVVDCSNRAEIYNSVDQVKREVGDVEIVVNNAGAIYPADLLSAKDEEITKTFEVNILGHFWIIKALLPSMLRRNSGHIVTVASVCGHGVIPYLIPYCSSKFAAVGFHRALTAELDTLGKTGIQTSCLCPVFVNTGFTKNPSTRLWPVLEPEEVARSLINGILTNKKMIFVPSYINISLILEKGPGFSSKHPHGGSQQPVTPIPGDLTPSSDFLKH
Chain of UniProt Q8C878 (Q8C878 whole entry): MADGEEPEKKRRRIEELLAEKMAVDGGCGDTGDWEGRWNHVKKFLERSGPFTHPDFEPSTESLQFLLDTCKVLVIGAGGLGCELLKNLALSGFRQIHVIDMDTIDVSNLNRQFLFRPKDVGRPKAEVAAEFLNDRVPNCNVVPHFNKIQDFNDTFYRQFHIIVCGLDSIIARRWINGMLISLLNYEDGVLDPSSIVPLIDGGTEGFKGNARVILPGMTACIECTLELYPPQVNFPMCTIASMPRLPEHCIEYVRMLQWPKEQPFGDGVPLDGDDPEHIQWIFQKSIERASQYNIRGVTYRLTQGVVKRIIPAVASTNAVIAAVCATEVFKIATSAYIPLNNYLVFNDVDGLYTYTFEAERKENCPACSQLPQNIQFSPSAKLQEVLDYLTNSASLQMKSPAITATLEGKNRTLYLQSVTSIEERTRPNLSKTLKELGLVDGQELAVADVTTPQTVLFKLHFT
Chain of UniProt O35857 (O35857 whole entry): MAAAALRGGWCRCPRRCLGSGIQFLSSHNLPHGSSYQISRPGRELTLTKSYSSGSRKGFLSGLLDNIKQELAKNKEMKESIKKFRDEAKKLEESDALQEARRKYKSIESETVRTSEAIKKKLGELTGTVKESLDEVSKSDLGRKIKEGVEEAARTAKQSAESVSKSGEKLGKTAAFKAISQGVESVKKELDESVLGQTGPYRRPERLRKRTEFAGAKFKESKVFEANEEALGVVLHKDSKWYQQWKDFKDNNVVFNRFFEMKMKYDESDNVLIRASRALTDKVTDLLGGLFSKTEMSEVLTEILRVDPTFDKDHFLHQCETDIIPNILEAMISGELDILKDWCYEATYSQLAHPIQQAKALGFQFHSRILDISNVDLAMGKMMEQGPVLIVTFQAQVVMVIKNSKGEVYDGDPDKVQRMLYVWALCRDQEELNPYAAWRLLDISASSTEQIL
Chain of UniProt O70589 (O70589 whole entry): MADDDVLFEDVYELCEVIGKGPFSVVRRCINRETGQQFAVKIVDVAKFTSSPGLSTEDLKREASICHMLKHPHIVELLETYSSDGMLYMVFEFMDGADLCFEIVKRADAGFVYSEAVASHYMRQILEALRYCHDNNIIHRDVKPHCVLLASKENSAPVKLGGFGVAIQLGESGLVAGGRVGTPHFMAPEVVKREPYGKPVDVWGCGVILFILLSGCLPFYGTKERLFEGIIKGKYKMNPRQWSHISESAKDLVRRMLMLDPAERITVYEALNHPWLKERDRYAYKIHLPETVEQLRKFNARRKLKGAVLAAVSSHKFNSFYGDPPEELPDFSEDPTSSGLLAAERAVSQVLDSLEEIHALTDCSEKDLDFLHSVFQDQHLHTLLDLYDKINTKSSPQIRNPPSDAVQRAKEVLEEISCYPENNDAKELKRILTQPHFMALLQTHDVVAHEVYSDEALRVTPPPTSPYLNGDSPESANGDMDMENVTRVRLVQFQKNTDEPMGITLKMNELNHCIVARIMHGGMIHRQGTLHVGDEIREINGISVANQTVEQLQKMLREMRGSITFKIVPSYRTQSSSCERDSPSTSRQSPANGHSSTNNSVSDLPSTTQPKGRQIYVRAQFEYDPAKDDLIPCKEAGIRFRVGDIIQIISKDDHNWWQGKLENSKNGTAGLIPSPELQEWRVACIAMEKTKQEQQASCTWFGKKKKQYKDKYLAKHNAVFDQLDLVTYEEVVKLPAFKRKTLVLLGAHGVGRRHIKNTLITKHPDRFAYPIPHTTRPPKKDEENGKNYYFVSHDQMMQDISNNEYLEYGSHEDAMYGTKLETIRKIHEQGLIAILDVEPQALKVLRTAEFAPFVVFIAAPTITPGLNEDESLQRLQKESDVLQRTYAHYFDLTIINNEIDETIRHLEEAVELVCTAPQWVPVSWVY

Compound in the assay: CN[C@@H]1C[C@H]2O[C@@](C)([C@@H]1OC)n1c3ccccc3c3c4c(c5c6ccccc6n2c5c31)C(=O)NC4 [staurosporine]
As to the kind of experiment: log2 fold change of tryptic peptide abundance, ligand vs vehicle (limited proteolysis) (log2 ratio); higher = more trypsin-susceptible (destabilized). The note with it: ligand concentration: 20 uM; sample: mouse liver crude lysate; replicate design: treated separately.
Turning to “UniProt Q9WTK7 (peptide sequence: SMTVVPYLEDLHGR, peptide start residue: 334)”, the log2 fold change came to 1.41. Turning to “UniProt P70424 (peptide sequence: VLGSGAFGTVYK, peptide start residue: 719)”, the log2 fold change was -1.19.

As for “UniProt Q04735 (peptide sequence: LEHEEGAPCTAIR, peptide start residue: 154)”, the log2 fold change was -2.38. Take “UniProt Q9EPJ9 (peptide sequence: DVTTFFSGK, peptide start residue: 289)”: the log2 fold change turned out to be 0.513.

As to “UniProt Q9D517 (peptide sequence: GLPPLKYHLLPR, peptide start residue: 196)”, the log2 fold change worked out at 0.633. As for “UniProt Q99JP0 (peptide sequence: NVNTGELAAIK, peptide start residue: 35)”, the log2 fold change was -1.82. To “UniProt Q9EP53 (peptide sequence: SHLLQQNQR, peptide start residue: 890)” belongs -0.636; to “UniProt Q9Z1R3 (peptide sequence: TEGRPDMK, peptide start residue: 115)”, 1.56; to “UniProt Q80XL6 (peptide sequence: NLPDSDSEECLVHGDFK, peptide start residue: 206)”, -0.421. On to “UniProt A2ATU0 (peptide sequence: SSLYSSDIGK, peptide start residue: 380)”, for which the log2 fold change is 0.605. To “UniProt Q7TSE6 (peptide sequence: LSDFGLCTGLKK, peptide start residue: 228)” belongs -2.66; to “UniProt Q5M8N4 (peptide sequence: LGLGGPIGSGR, peptide start residue: 177)”, -0.493. To “UniProt Q9D826 (peptide sequence: INVCYWR, peptide start residue: 224)” belongs 0.236; to “UniProt Q9DC61 (peptide sequence: QVLATHSR, peptide start residue: 451)”, -1.12; to “UniProt Q8C878 (peptide sequence: LPEHCIEYVR, peptide start residue: 245)”, 0.505. For “UniProt P24549 (peptide sequence: SVDDVIKR, peptide start residue: 413)”, the log2 fold change is -0.205. To “UniProt O54988 (peptide sequence: WSSNFKDFLR, peptide start residue: 261)” belongs -3.04; to “UniProt O70503 (peptide sequence: IQKPTLDKPSAETFVK, peptide start residue: 242)”, 0.192; to “UniProt P30561 (peptide sequence: HKLDFTPIGCDAK, peptide start residue: 285)”, -1.1. To “UniProt P70268 (peptide sequence: EGMGYGDR, peptide start residue: 805)” belongs -3.03; to “UniProt Q8CAS9 (peptide sequence: NILDYVTK, peptide start residue: 221)”, 0.389; to “UniProt Q64459 (peptide sequence: ALLSPTFTSGK, peptide start residue: 131)”, -0.273. To “UniProt P18654 (peptide sequence: GAMAATYSALNR, peptide start residue: 701)” belongs 0.612; to “UniProt Q8VCR2 (peptide sequence: ALLPSMLR, peptide start residue: 154)”, -0.279. With “UniProt P12710 (peptide sequence: DIKGVSEIVHEGK, peptide start residue: 34)”, the log2 fold change amounted to 0.719. To “UniProt Q5U5V2 (peptide sequence: ENFIWNLK, peptide start residue: 175)” belongs -0.924; to “UniProt Q9DCZ4 (peptide sequence: TQLEENISQLR, peptide start residue: 58)”, 0.253. To “UniProt O35857 (peptide sequence: NSKGEVYDGDPDKVQR, peptide start residue: 403)” belongs -0.52; to “UniProt Q9CXI0 (peptide sequence: NVTHIDQALQEAHR, peptide start residue: 221)”, -0.267; to “UniProt Q8CAQ8 (peptide sequence: ATEKQHIELALEK, peptide start residue: 423)”, -1.29. With “UniProt O70589 (peptide sequence: FTSSPGLSTEDLKR, peptide start residue: 48)”, the log2 fold change was -2.83.
